Data reported in PubChem BioAssay (NCI).
About 79,000 compounds went through this panel and 15% of them were active in at least one assay; those are over-represented in the sample as a whole. No stated cut-off is given here; in the data, active means growth inhibition above about 70%; inactive means the rest. Where a SMILES comes first, the peptide text is derived from it. [ ]: non-standard residue; d: D form. The star is where a group is joined. ξ: configuration not given here. ξAsp(βξ-Me) = CC(C(=O)O)C(N)C(=O)O; X11 = CC(N*)C1NC(=O)C2CCCCN2C1=O; ξAbu(3ξ-NH2) = CC(N)C(N)C(=O)O; X10 = CCC(C)CCC/C=C/CC(=O)*; Ac5c = NC1(C(=O)O)CCCC1; Cbz = O=C(OCc1ccccc1)*; Boc = CC(C)(C)OC(=O)*; OBn = c1ccc(CO*)cc1; tBu = CC(C)(C)*

Legend:
[1] = NCI Yeast Anticancer Drug Screen. Data for the rad50 strain (AID 155);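 further: 0% = growth of vehicle-only cultures of the same strain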; settings: S. cerevisiae rad50 strain growth inhibition; at 50.0 µM; hits give high values
How it was run: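 Vehicle-treated cultures provide the reference for the growth inhibition reported for compound-exposed, repair-deficient yeast.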

[2] = NCI Yeast Anticancer Drug Screen. Data for the mec2-1 strain (AID 157); settings: S. cerevisiae mec2-1 strain, at 50.0 µM, hits give high values
How it was run: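 Each compound was tested on mec2-1 yeast, a strain altered in DNA damage repair or cell cycle control. Growth inhibition is reported relative to vehicle.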

[3] = NCI Yeast Anticancer Drug Screen. Data for the sgs1 mgt1 strain (AID 161);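 further: 0% = growth of cultures given vehicle only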; settings: S. cerevisiae sgs1 mgt1 strain, at 50.0 µM, hits give high values
How it was run: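 Inhibition of yeast growth, normalised to vehicle-treated controls, is reported for a strain bearing genetic alterations in DNA damage repair.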

[4] = NCI Yeast Anticancer Drug Screen. Data for the cln2 rad14 strain (AID 165);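 further: 0% = growth equal to vehicle treated cultures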; settings: S. cerevisiae cln2 rad14 strain, at 50.0 µM, hits give high values
How it was run: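 Test compounds were added to cln2 rad14 yeast cultures; inhibition of growth was then determined by comparison with vehicle treatment.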

[5] = NCI Yeast Anticancer Drug Screen. Data for the bub3 strain (AID 167); settings: S. cerevisiae bub3 mutant strain, at 50.0 µM, hits give high values
How it was run: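 Mutant yeast screening strain plus compound; vehicle-treated cultures serve as the 0% inhibition reference.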

[6] = NCI Yeast Anticancer Drug Screen. Data for the mlh1 rad18 strain (AID 175); settings: S. cerevisiae mlh1 rad18 strain growth inhibition; at 50.0 µM; hits give high values
How it was run: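 Inhibition values reflect reduced growth of mutant yeast versus vehicle-treated controls following compound exposure; the mutations affect DNA damage repair.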

Measured: growth inhibition

CN(C)c1nc(O)cc(=O)[nH]1
inactive: [1] 5.05% | [2] -0.35% | [3] -6.6% | [4] -34.8% | [5] 8.3% | [6] 25.3%

FC(F)(F)c1cc(Br)c2ccc3ncccc3c2n1
inactive: [1] 6.5% | [2] 8.3% | [3] -1.05% | [4] -5.2% | [5] 6.8% | [6] 3.1%

CC(=O)OCC1OC(Oc2cccc(C=C(C(C)=O)C(C)=O)c2)C(OC(C)=O)C(OC(C)=O)C1OC(C)=O (centres undefined)
inactive: [1] 9.25% | [2] 3.25% | [3] 6.65% | [4] 5.3% | [5] 0.65% | [6] 30.7%

CCOC(=O)c1cn(CC)c2cc(-n3cccc3)c(F)cc2c1=O
inactive: [1] 46.6% | [2] 27.6% | [3] 48.1% | [4] 39.5% | [5] 27% | [6] 49.9%

O=C(NC[N+]12CCO[B-]1(c1ccc(Cl)cc1)OCC2)c1ccccc1O (centres undefined)
inactive: [1] 19.2% | [2] 0.25% | [3] 24.1% | [4] 25% | [5] 24% | [6] 56.3%

[Zn+2].c1ccc(-c2c3nc(c(-c4ccccc4)c4[n-]c(c(-c5ccccc5)c5nc(c(-c6ccccc6)c6[n-]c2c2ccccc62)-c2ccccc2-5)c2ccccc42)-c2ccccc2-3)cc1
inactive: [1] -37.5% | [2] -36.4% | [3] -32.6% | [4] -6.55% | [5] -23.9% | [6] -36.8%

C=Cc1c(C)c(OC)cc2c1Oc1ccc(OC)c(C)c1CC2
inactive: [1] 0.75% | [2] -0.2% | [3] 19.5% | [4] 8.35% | [5] 13.8% | [6] -23.6%

CC(C)CC(NC(=O)OC(C)(C)C)C(=O)NC(CC(=O)OCc1ccccc1)C(=O)OCc1ccccc1 (stereo not drawn) (Boc-Leu-Asp(OBn)-OBn; configuration not given here)
inactive: [1] 26.3% | [2] -7.25% | [3] 15.5% | [4] 2.2% | [5] 15.8% | [6] 33.5%

CCCCCCC1OCC(C)([N+](=O)[O-])CO1 (centres undefined)
inactive: [1] 13.9% | [2] -8.8% | [3] -1.1% | [4] -28.8% | [5] -12.6% | [6] 5.65%

CCOc1cc2c(cc1C(C)c1ccc(OCc3ccccc3)cc1)OCO2 (centres undefined)
inactive: [1] 6.55% | [2] 3.55% | [3] 2.7% | [4] 1.25% | [5] -2.1% | [6] -20.1%

COc1ccc(/C=C\c2cc(OC)c(OC)c(OC)c2)cc1OC
inactive: [1] 5.2% | [2] 9.05% | [3] -17.7% | [4] 3.05% | [5] -13.1% | [6] 12%

CSCCCNC(=O)c1csc(-c2csc(CCNC(=O)[C@@H](NSc3ccccc3[N+](=O)[O-])[C@@H](C)O)n2)n1
inactive: [1] 0.15% | [2] 6.05% | [3] 1.3% | [4] -22.1% | [5] 0.95% | [6] 18.9%

CCC(=O)OC(OC(=O)CC)c1ccc2c(c1)OCO2
inactive: [1] -4.6% | [2] 0.7% | [3] 4.45% | [4] -18.9% | [5] 7.75% | [6] -1%

CC1(C)C=CC(=NO)C=C1
inactive: [1] -4.65% | [2] 2.65% | [3] -5.95% | [4] 6.45% | [5] 8.4% | [6] 6.7%

O=C(NCCCn1ccnc1[N+](=O)[O-])C(=O)NCCCn1ccnc1[N+](=O)[O-]
inactive: [1] 9.3% | [2] -12.2% | [3] -19.5% | [4] -8.95% | [5] -32% | [6] -23.4%

CCC(C)OC(=Nc1ccccc1)c1ccccc1 (centres undefined)
inactive: [1] -4.05% | [2] 5.95% | [3] -4.5% | [4] 15.7% | [5] -6.7% | [6] 2.4%

O=C(CCCCC(=O)OC1CCCCC1)OC1CCCCC1
inactive: [1] -4.95% | [2] 3.65% | [3] -6.45% | [4] -60.3% | [5] -1.05% | [6] 10.8%

O=C(COc1ccc(Cl)cc1)NC(CO)(CO)CO
inactive: [1] 22.1% | [2] 16.3% | [3] 18.9% | [4] 43% | [5] 17.1% | [6] 10.8%

CCC1(c2ccccc2)SCC(=O)NC1=O (centres undefined)
inactive: [1] 21.1% | [2] 4.5% | [3] 12.8% | [4] 10.8% | [5] 18.4% | [6] 6.95%

CC1CC(C)OC(c2ccccc2)O1 (centres undefined)
inactive: [1] 19.1% | [2] -1.5% | [3] -2.7% | [4] -20.1% | [5] -5% | [6] 19.7%

COC(=O)C1(NC(=O)C(Cc2ccccc2)NC(=O)C(NC(=O)C(CCCCNC(=O)OC(C)(C)C)NC(=O)C(Cc2c[nH]c3ccccc23)NC(=O)C(Cc2ccccc2)NC(=O)OCc2ccccc2)C(C)OC(C)(C)C)CCCC1 (centres undefined) (Cbz-FWK(Boc)T(tBu)F[Ac5c]-OMe; configuration not given here)
inactive: [1] -11.9% | [2] -1.85% | [3] -26.6% | [4] 6.9% | [5] -11.4% | [6] -12.7%

NC(=O)NNc1ccccc1
inactive: [1] 3.6% | [2] 6.2% | [3] -1.85% | [4] -16.4% | [5] -7.2% | [6] -29.2%

CCC(C)CCC/C=C/CC(=O)NC(CC(=O)O)C(=O)NC(C(=O)NC(CC(=O)O)C(=O)NCC(=O)NC(CC(=O)O)C(=O)NCC(=O)NC(C(=O)NC(C(=O)N1CCCC1C(=O)NC(C)C1NC(=O)C2CCCCN2C1=O)C(C)C)C(C)N)C(C)C(=O)O (stereo not drawn) (X10-D[ξAsp(βξ-Me)]DGDG[ξAbu(3ξ-NH2)]VP-X11; configuration not given here)
inactive: [1] -38.3% | [2] -42.5% | [3] -56.2% | [4] -67.4% | [5] -29.5% | [6] -25.9%

CN1C(=O)C(=O)C(c2ccccc2)(c2ccccc2)C1=O
inactive: [1] 9.45% | [2] -4.55% | [3] 12.4% | [4] -53.2% | [5] 8.75% | [6] -10.8%

O=C(Nc1nccs1)Nc1ccc(Cl)cc1[N+](=O)[O-]
inactive: [1] 0.1% | [2] 33.6% | [3] 34.6% | [4] -6.95% | [5] 24.8% | [6] 34.4%

CC(C)(N=NC(C)(C)C(=O)NCCO)C(=O)NCCO
inactive: [1] -6.15% | [2] -6.65% | [3] 0.85% | [4] 19.7% | [5] 2% | [6] -0.65%

COC(=O)c1ccc(C(=O)O)cc1
inactive: [1] 5.35% | [2] -2.65% | [3] -8.15% | [4] -6.55% | [5] 0.65% | [6] -6.5%

NCCCCCCN
inactive: [1] -50.6% | [2] -6.05% | [3] -36.6% | [4] -46.8% | [5] -45.5% | [6] -65%

C[Si](C)(C)CSC#N
inactive: [1] -16.6% | [2] 6.45% | [3] 12.5% | [4] 4.65% | [5] 2.75% | [6] 11.5%

Cc1ccc(S(=O)(=O)N(C)C)cc1NC1=NCCO1
inactive: [1] -2.55% | [2] 5.75% | [3] 7.85% | [4] -40.4% | [5] -1% | [6] -2.6%

COc1ccc([N+](=O)[O-])cc1F
inactive: [1] 10.9% | [2] -12.8% | [3] 5.5% | [4] -6.9% | [5] 8.25% | [6] 31.8%

Cc1nn(-c2ccccc2)c(=O)n2c1nc1ccccc12
inactive: [1] -2% | [2] -9.5% | [3] 20.9% | [4] -43.1% | [5] 26.8% | [6] 11.9%

CCOC(=O)C(C(=O)OCC)C(C(=O)OCC)C(=O)OCC
inactive: [1] -22.7% | [2] 4.45% | [3] -6.2% | [4] -9.65% | [5] -14.5% | [6] -9.05%

COc1ccc2c(c1)c1cc(OC)ccc1n2CCCCOc1ccc(-c2c3ccccc3c(-c3ccc(OCCCCn4c5ccc(OC)cc5c5cc(OC)ccc54)cc3)c3ccccc23)cc1
inactive: [1] 29.1% | [2] 1.85% | [3] -1.1% | [4] 23.9% | [5] 7.9% | [6] 29.6%

CCOc1ccccc1NC(=O)c1c(Br)c(Br)c(Br)c(Br)c1C(=O)O
inactive: [1] 5.6% | [2] -16.8% | [3] -1.8% | [4] -4.15% | [5] 6.05% | [6] -17.6%

COc1ccc(C[C@H](N)C(=O)NC2C(CO)OC(n3cnc4c(N(C)C)ncnc43)C2O)cc1 (some centres undefined)
inactive: [1] -1.7% | [2] -35.1% | [3] -18.4% | [4] -0.8% | [5] -26.9% | [6] -17.3%

Oc1ccc2ccccc2c1C=Nc1ccc(SSc2ccc(N=Cc3c(O)ccc4ccccc34)cc2)cc1
inactive: [1] -6.6% | [2] -10.1% | [3] -19.6% | [4] -59.5% | [5] 0.9% | [6] -3.1%

CN(/N=C/c1ccc(Cl)c(Cl)c1)C1=NCCCCN1
inactive: [1] 1.45% | [2] -13.8% | [3] 2.15% | [4] -6.95% | [5] -15.8% | [6] -2.8%

Cc1cc(O)c(C(C)C)cc1NC(=S)Nc1ccc(S(=O)(=O)c2ccc(NC(=S)Nc3cc(C(C)C)c(O)cc3C)cc2)cc1
inactive: [1] 7.55% | [2] 20.1% | [3] 36.9% | [4] 17.9% | [5] 6.65% | [6] 51.2%
